Measurements taken from PubChem BioAssay AID651780 (The Scripps Research Institute Molecular Screening Center, 2012).
Hit rate of the full screen: of about 2,400 compounds, about 1,800 (75%) were called active. Rule as the data show it: active = inhibition above about 22%; inactive = the rest. The set was probably picked from earlier hits. The list is a sample of the results.

Test: calcium response inhibition in counter-screen line – cell-based, fluorescence, counter-screen for hTAAR1 antagonist project (AID 651780);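 also: CHO-Ga16 host cells stimulated with ATP at an EC80 level; 0% = agonist EC80 plus vehicle and 100% = vehicle without agonist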
Details: counterscreen cell line, antagonist mode, at 3 µM, stronger effect = higher value

Structure (SMILES)	inhibition
COC(=O)C1=C(c2ccccc2OCc2ccccc2)C[C@@H]2CC[C@H]1N2C(=O)NCc1ccc(OC)cc1	22.2% (active)
O=C1C2(Cl)C3(Cl)C4(Cl)C(Cl)(Cl)C5(Cl)C3(Cl)C1(Cl)C5(Cl)C24Cl (stereo not drawn)	24.9% (active)
COC(=O)C1=C(c2ccc(F)cc2OCc2ccccc2)C[C@@H]2CC[C@H]1N2C(=O)NCc1ccc(OC)c(OC)c1	24.8% (active)
